{"source": "PubChem BioAssay AID651784", "about": "(National Center for Advancing Translational Sciences (NCATS), 2012)", "note": "Records with an inconclusive call do not appear. Active and inactive are the calls of the source. Calls come from the whole dose curve; as a rule, active = well fitted inhibition curve with a large enough effect; inconclusive = small, poorly fitted or top-dose-only effect; inactive = no such curve, though single readings can be large or run the other way.", "data": [{"experiment": "Acumen qHTS Assay for Inhibitors of the mTORC1 Signaling Pathway in MEF (Tsc2-/-, p53-/-) Cells: Hit Validation;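 note: phospho-rpS6 Ser235/236 immunofluorescence normalized to propidium iodide cell count; nearly all actives have a fitted effect of over 65% in size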; note: potency is the fitted concentration of half-maximal effect;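 for activity change, negative = inhibition: cells exposed to compound for 24 hours; plate controls were DMSO for no effect and 7.5 nM rapamycin control for full effect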", "conditions": "Acumen imaging; activity change, negative = inhibition: at 37.3 µM (top of the series)", "units": {"activity change, negative = inhibition": "%"}, "values": [{"compound": "CCC(C)S(=O)(=O)c1oc(-c2cccs2)nc1S(=O)(=O)c1ccccc1", "note": "(stereo not drawn)", "Potency": "0.927 µM (active)"}, {"compound": "COc1ccc(-c2nc3cc(NC(=O)Cc4ccc(Cl)cc4)ccc3o2)cc1OC", "activity change, negative = inhibition": -60.1}, {"compound": "CCS(=O)(=O)c1ncc(Cl)c(C(=O)N(Cc2ccccc2)c2ccc(OC)cc2)n1", "Potency": "2.93 µM (active)"}, {"compound": "COc1ccccc1N1CCN(Cc2cc(COC(C)C)c3cccnc3c2O)CC1", "Potency": "5.21 µM (active)"}, {"compound": "CCCCS(=O)(=O)c1nc(-c2ccc(Br)cc2)cc(-c2ccccc2)c1C#N", "Potency": "6.56 µM (active)"}, {"compound": "Cc1ccc(C)c(N2CCN(CCCNC(=O)Nc3ccc(Cl)cc3)CC2)c1", "activity change, negative = inhibition": -77}, {"compound": "COc1ccc(OCc2nc3c4c(-c5ccccc5)c(-c5ccccc5)oc4ncn3n2)cc1", "activity change, negative = inhibition": 3.1}, {"compound": "Cc1ccc(O)c(C(CC(=O)NCC2(c3ccccc3)CCCC2)c2ccccc2)c1", "note": "(stereo not drawn)", "activity change, negative = inhibition": 2.09}, {"compound": "Cc1ccc(S(=O)(=O)c2nnn3c2nc(NCc2cccs2)c2sccc23)cc1", "activity change, negative = inhibition": -1.4}, {"compound": "CC1CCCN(CCCNC(=O)c2cc3c(Cl)nc4ccccc4c3s2)C1", "note": "(stereo not drawn)", "activity change, negative = inhibition": -16.9}, {"compound": "CCc1ccc(OCC(=O)Nc2ccc3oc(-c4ccc(OC)cc4)nc3c2)cc1", "activity change, negative = inhibition": 7.33}, {"compound": "COc1ccc(CNC(=O)c2cc(-c3ccc(OC)c(OC)c3)nc3n[nH]c(-c4ccc(C)cc4)c23)cc1", "activity change, negative = inhibition": -124}, {"compound": "CCN(CCCNC(=O)c1cc2c(=O)[nH]c3ccc(C)cc3c2s1)Cc1ccccc1", "activity change, negative = inhibition": -139}, {"compound": "CCCCNC(=O)CSc1nc2nc(C)c(Cc3ccccc3C)c(C)n2n1", "activity change, negative = inhibition": 7.74}, {"compound": "COc1ccc(CCNC(=O)CCCn2nc(C)c3sc4ccccc4c3c2=O)cc1OC", "activity change, negative = inhibition": -12}, {"compound": "CC(C)CCNC(=O)C(=O)Nc1c2c(nn1-c1ccc(Cl)cc1)CSC2", "Potency": "5.85 µM (active)"}, {"compound": "Cc1cc(C)cc(NC(=O)c2cnn(-c3ccc(C)c(C)c3)c2C2CCNCC2)c1", "activity change, negative = inhibition": -31.5}, {"compound": "FC(F)(F)c1cccc(Nc2nc3nonc3nc2Nc2ccc(Cl)cc2)c1", "Potency": "1.65 µM (active)"}, {"compound": "COc1cc(C(=O)NC(c2ccccc2Cl)c2cc(Cl)c3cccnc3c2O)cc(OC)c1OC", "note": "(stereo not drawn)", "Potency": "2.33 µM (active)"}, {"compound": "Cc1ccc(CN(Cc2cccn2-c2nnc(N3CCCC3=O)s2)C(=O)Nc2ccccc2C(F)(F)F)cc1", "activity change, negative = inhibition": -12.7}, {"compound": "CCN(CC)CCOC(=O)c1ccc(NC(=O)c2nn(-c3ccc(C)cc3)c(=O)c3c2c2ccccc2n3C)cc1", "Potency": "4.14 µM (active)"}, {"compound": "O=C(CS(=O)(=O)c1cccc2nsnc12)NCc1ccc(Cl)cc1", "activity change, negative = inhibition": 10.4}, {"compound": "CCOc1ccc(CCNCc2c(C(=O)O)n(Cc3ccc(C)cc3)c3cc(OC)ccc23)cc1", "activity change, negative = inhibition": -26.5}, {"compound": "Cc1cccc(OCC(O)Cn2c(=N)n(CCN3CCCCC3)c3ccccc32)c1", "note": "(stereo not drawn)", "Potency": "5.85 µM (active)"}, {"compound": "CCCS(=O)(=O)c1ncc(Cl)c(C(=O)N2CCN(c3ccc(OC)cc3)CC2)n1", "Potency": "7.36 µM (active)"}, {"compound": "Cn1ccc2c(OCC(=O)Nc3ccc(OC(F)(F)F)cc3)cccc2c1=O", "Potency": "16.5 µM (active)"}, {"compound": "CCC1CN(C(=O)NCc2ccc(F)cc2)c2cc(C)ccc2O1", "note": "(stereo not drawn)", "activity change, negative = inhibition": 0.784}, {"compound": "COc1ccc(C(=O)Nc2ccc(OCc3cc(=O)n4ccccc4n3)cc2)cc1", "activity change, negative = inhibition": 7.16}, {"compound": "COc1cccc(-c2nnc3sc(CN4CCCCC4)cn23)c1", "Potency": "1.04 µM (active)"}, {"compound": "Cc1cccc(N(C)S(=O)(=O)c2ccc(-c3cc(C)no3)s2)c1", "activity change, negative = inhibition": -13.9}, {"compound": "CC(C)(C)OC(=O)N1CCC(c2c(C(=O)NCCN3CCC(Cc4ccccc4)CC3)cnn2-c2cccc(Cl)c2)CC1", "activity change, negative = inhibition": -98.8}, {"compound": "CCOc1ccc(N(Cc2ccccc2)C(=O)c2nc(S(C)(=O)=O)ncc2Cl)cc1", "Potency": "2.93 µM (active)"}, {"compound": "CCCCN(C)CCNC(=O)c1cc2c(=O)n(C)c3ccccc3c2n1C", "activity change, negative = inhibition": -0.172}, {"compound": "COc1ccc(Cl)cc1S(=O)(=O)NCc1ccc2c(c1)CCN2C(=O)c1cccc(C)c1", "activity change, negative = inhibition": -22.6}, {"compound": "CCC(=O)C1=C(c2ccc(F)cc2)N(C(=O)CC)n2cnnc2S1", "activity change, negative = inhibition": -29.5}, {"compound": "COc1cc(C(=O)CC2(O)C(=O)N(Cc3ccccc3Cl)c3ccccc32)cc(OC)c1OC", "note": "(stereo not drawn)", "activity change, negative = inhibition": -2.03}, {"compound": "CCCCN(C)CC(O)Cn1cc(/C=C/C(=O)c2ccc(C)cc2)c2ccccc21", "note": "(stereo not drawn)", "Potency": "13.1 µM (active)"}, {"compound": "Cc1ccc(NC(=O)CSc2nc(=O)cc(N)n2CCc2ccccc2)cc1", "activity change, negative = inhibition": -30}]}]}
